Compounds with a hit are over-represented: about 1.4% of the library has one in this group of screens.
APOBEC3G inh: APOBEC3G DNA deaminase inhibitors, primary screen, biochemical, fluorescence, single-stranded DNA substrate, uHTS | DNA dC->dU-editing enzyme APOBEC-3G (Homo sapiens), Q9HC16 | recombinant A3G, ssDNA deamination FAM/TAMRA fluorescence | inhibition, % at 20 µM | 0.28% of 330,000 active | AID 493012, 2011;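 active = inhibition of at least 40% at 20 µM, with no more than 30% in the related APOBEC3A deaminase screen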
APOBEC3A inh: APOBEC3A ssDNA deaminase inhibitors, primary screen, selectivity assay for APOBEC3G inhibitor project, biochemical, FAM/TAMRA oligo cleavage fluorescence | AID 493011, 2011 | 0.41% of 330,000 active | recombinant A3A, FAM/TAMRA ssDNA deamination fluorescence | DNA dC->dU-editing enzyme APOBEC-3A (Homo sapiens), P31941 | inhibition, % at 20 µM;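 active = at least 40% inhibition at 20 µM here, with at most 30% in a related deaminase screen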
Target sequence (P31941 whole entry, looked up): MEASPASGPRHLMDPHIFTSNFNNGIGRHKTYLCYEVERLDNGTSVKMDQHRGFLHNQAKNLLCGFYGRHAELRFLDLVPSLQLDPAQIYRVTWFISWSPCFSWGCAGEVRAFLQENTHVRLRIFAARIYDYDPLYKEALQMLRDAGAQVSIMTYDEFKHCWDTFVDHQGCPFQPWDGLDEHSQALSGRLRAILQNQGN
FAS TE block: FAS thioesterase domain inhibitors, primary screen, biochemical, fluorescence intensity, uHTS; recombinant FAS-TE, OMFH fluorogenic substrate, fluorescence endpoint; inhibition, % at 15 µM; 0.67% of 360,000 active; AID 602261, 2012; Fatty acid synthase (Homo sapiens), P49327;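 active = compounds whose normalised, plate-corrected inhibition of enzyme fluorescence in the single-dose primary screen is 50% or more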
NPR1 activator: GC-A stimulated cGMP production enhancers – HEK293 GC-A cells, cGMP TR-FRET, EC30 ANP, primary screen | Atrial natriuretic peptide receptor 1 (Homo sapiens), P16066 | 0% at EC30 ANP, 100% saturating ANP | activation, % at 10 µM | 0.14% of 370,000 active; in the data active = activation above about 40%
GC-B act: human GC-B receptor activators, primary screen, HEK293 GC-B cells, cGMP TR-FRET, EC30 CNP; activation, % at 10 µM; 0.11% of 370,000 active; AID 1920062, 2024; Atrial natriuretic peptide receptor 2 (Homo sapiens), P20594; 0% at EC30 CNP, 100% saturating CNP;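 active = activation at 10 µM reaching about 35% in either raw or pattern-adjusted values, limit read from the data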
APOBEC3G confirm: APOBEC3G deaminase inhibitor retest, confirmation, biochemical, fluorescence, single-stranded DNA substrate, single concentration | 72% of 890 active | inhibition, % at 20 µM | shares compounds with APOBEC3G inh | recombinant A3G ssDNA deaminase, UDG/FAM-TAMRA fluorescence;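 active = inhibition reaching a set limit in any replicate at 20 µM, the limit being 80% of the first screen's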
UDG ctr A3G: E. coli UDG inhibitors, confirmation, counter-screen for APOBEC3G inhibitor project, biochemical, single concentration, fluorescence, FAM/TAMRA oligo | 710 tested, under 10 active | UDG counterscreen | AID 504715, 2011 | inhibition, % at 20 µM | shares compounds with APOBEC3G inh;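 active = compounds giving 40% or more inhibition at 20 µM in any one of the three replicates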;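 also: inhibitors lower the FAM signal released by uracil excision and alkaline cleavage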
Target sequence (P12295 whole entry, looked up): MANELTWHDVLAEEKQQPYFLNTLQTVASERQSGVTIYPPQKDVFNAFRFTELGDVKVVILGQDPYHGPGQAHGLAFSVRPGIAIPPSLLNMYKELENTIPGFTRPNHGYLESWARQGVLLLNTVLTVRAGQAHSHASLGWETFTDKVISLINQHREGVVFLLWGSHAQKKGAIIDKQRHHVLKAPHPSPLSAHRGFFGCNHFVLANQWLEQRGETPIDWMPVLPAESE
Hits are given with their value; – = inactive; · = no result shown.

SMILES	APOBEC3G inh	APOBEC3A inh	FAS TE block	NPR1 activator	GC-B act	APOBEC3G confirm	UDG ctr A3G
Cc1ccc(-n2c(CCc3nc4ccccc4[nH]3)n[nH]c2=S)cc1	52	–	–	–	–	–	·
Cc1ccc(C(=O)N2CCC(C(=O)NC3CCCC3)CC2)cc1	69	–	–	–	–	–	–
CCOC(=O)c1sc(NC(=O)C(C)C)c(C#N)c1C	57	–	–	–	–	64	–
Cc1cccc2c1N(C(=O)CN1C(=O)c3ccccc3C1=O)C(C)(C)c1ssc(=S)c1-2	–	–	–	–	–	·	·
O=C(O)CC(Sc1n[nH]c(=S)s1)C(=O)O (stereo not drawn)	44	–	–	–	–	60	–
O=C(CC(c1ccc(F)cc1)c1ccco1)Nc1nccs1 (stereo not drawn)	53	–	–	–	–	–	·
COc1ccnc(N2CCN(c3cccc(C(F)(F)F)c3)CC2)c1C#N	47	–	–	–	–	–	·
Nc1ccc(F)c(CN2CCN(c3ncc(Cc4ccccc4)cn3)CC2)c1	·	·	·	–	–	·	·
N#Cc1ccccc1CSc1nnc(-c2ccncc2)o1	–	–	–	·	·	·	·
OCc1ccccc1SSc1ccccc1CO	44	–	–	–	–	51	–
O=C(NCCOc1ccccc1)c1ccccc1[N+](=O)[O-]	–	–	–	–	–	·	·
Cc1nnc(SCC(=O)NCc2ccco2)[nH]c1=O	–	–	–	–	–	·	·
Cc1ccc(C)c(NC(=O)CN(C)C(=O)c2ccc(-n3cncn3)c([N+](=O)[O-])c2)c1	69	–	–	–	–	–	–
CCCCCCCCN1C(=O)[C@@H](CC(=O)NCCC(C)C)C[C@@]2(C(=O)OC)C1=C[C@H](COCc1ccccc1)O[C@@H]2C	·	·	·	–	–	·	·
CCOc1cccc(-c2nnc3n2N=C(c2ccc(OC)cc2)CS3)c1	·	·	·	–	–	·	·
Nn1c(SCc2ccc([N+](=O)[O-])cc2)nc2ccccc2c1=O	–	–	–	–	–	·	·
O=C(Nc1cc(S(=O)(=O)N2CCOCC2)ccc1N1CCCCC1)c1ccc(Cl)cc1	59	–	–	–	–	68	–
COC(=O)[C@]12C[C@H](CC(=O)NCCCCc3ccccc3)C(=O)N(CCc3ccc(OC)c(OC)c3)C1=C[C@H](COCc1ccccc1)O[C@@H]2C	·	·	·	–	–	·	·
COC(=O)C1=C(COc2ccccc2)NC(=O)NC1c1ccc(Cl)cc1 (stereo not drawn)	48	–	·	–	–	–	–
O=c1c2ccccc2ncn1Cc1ccc2c(c1)OCO2	–	–	–	–	–	·	·
COC(=O)[C@]12C[C@H](CC(=O)NCc3cccc4ccccc34)C(=O)N(Cc3ccco3)C1=C[C@H](COCc1ccccc1)O[C@@H]2C	·	·	·	–	–	·	·
CCOC(=O)c1sc(NC(=O)CSc2n[nH]c(-c3ccccc3)n2)c(C#N)c1C	47	–	–	–	–	32	–
COc1ccc(C(=O)OCCCN(C)C2CN(Cc3cn(Cc4ccccc4C(F)(F)F)nn3)S(=O)(=O)C2)cc1OC (stereo not drawn)	·	·	·	–	–	·	·
C/C(=N\Nc1ccccc1C)c1cccnc1	61	–	–	–	–	–	–
C=CCN1C(C(=O)OC)CN(Cc2cn(Cc3ccc(F)cc3)nn2)CCS1(=O)=O (stereo not drawn)	·	·	·	–	–	·	·
Cc1ccc(S(=O)(=O)c2nnn3c2nc(N2CCOCC2)c2ccccc23)cc1C	–	–	–	–	–	·	·
Nc1[nH]c(C(=O)c2ccc(Br)cc2)c(-c2ccccc2Cl)c1C(=O)NCCc1c[nH]c2ccccc12	·	·	·	–	–	·	·
Cc1ccn2c(C(=O)c3ccc(Cl)cc3)cnc2c1	46	–	–	–	–	–	·

High-throughput results: PubChem, Sanford-Burnham Center for Chemical Genomics
